From PubChem
Mtb FBA inh = inhibits M. tuberculosis FBA enzyme; inhibition, % at 1 µM; 2.3% of 360,000 active; P9WQA3; purified M. tuberculosis FBA, fluorescence read-out; in the data active = inhibition above about 27%
Target sequence (P9WQA3 whole entry, looked up): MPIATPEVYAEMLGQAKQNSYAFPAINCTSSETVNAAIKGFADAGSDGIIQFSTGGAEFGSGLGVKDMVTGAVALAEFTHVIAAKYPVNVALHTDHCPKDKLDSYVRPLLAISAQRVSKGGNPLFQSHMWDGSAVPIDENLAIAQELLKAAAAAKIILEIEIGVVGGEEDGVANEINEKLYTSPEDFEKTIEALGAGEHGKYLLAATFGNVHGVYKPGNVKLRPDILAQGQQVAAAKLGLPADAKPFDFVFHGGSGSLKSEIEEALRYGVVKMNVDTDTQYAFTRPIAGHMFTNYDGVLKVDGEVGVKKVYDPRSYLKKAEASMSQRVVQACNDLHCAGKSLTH
PrPC TRFRET = reduces human prion protein on the cell surface | P04156 | cell surface PrPC, TR-FRET read-out | inhibition, % at 13.8 µM | 0.43% of 370,000 active; in the data active = inhibition above about 24%
GDH-TPI counter = counter-screen for M. tuberculosis FBA inhibitors: GDH-TPI coupled enzymes; 1.2% of 360,000 active; inhibition, % at 4.8 µM; AID 588335; GDH-TPI coupled enzyme counterscreen, NADH absorbance; in the data active = inhibition above about 30%
SARS 3CLpro inh = SARS-CoV 3CLpro protease inhibition. P0C6X7. recombinant SARS-CoV 3CLpro, quenched FRET peptide cleavage. inhibition, % at 6 µM. 0.14% of 290,000 active. AID 1706; in the data active = inhibition above about 12%
Vc quorum ag = quorum light induction in luxS cqsA deficient V. cholerae. V. cholerae BH1578 lux reporter, luminescence, 6 h. activation, % at 18.7 µM. 0.16% of 350,000 active. AID 588436; in the data active = activation mostly above about 9.7%, no sharp cut-off
Each line names hits and unclear results; the compound was inactive in the other large screens. Sampled rows, rich in hits. Any-hit rate of the full collection: about 3.9%.

O=C(/C=C/c1ccc(O)c(O)c1)OC1C(O)CC(OC(=O)/C=C/c2ccc(O)c(O)c2)(C(=O)O)CC1O (stereo not drawn)	none
COc1ccc(S(=O)(=O)Nc2c(C)n(C)n(-c3ccccc3)c2=O)cc1C(=O)O	none
O=C(N/N=C/c1cc([N+](=O)[O-])ccc1O)c1c[nH]c2ccccc12	GDH-TPI counter 39
COc1ccc(C2CCCN2C(=O)Nc2ccc(Cl)cc2)cc1OC (stereo not drawn)	none
CCN1CCN(C(=O)c2cc3c(s2)-c2c(C)cccc2OC3)CC1	Mtb FBA inh active (no result: PrPC TRFRET)
O=C(CN1C(=O)c2ccccc2S1(=O)=O)Nc1ccon1	none (no result: SARS 3CLpro inh)
CCOC(=O)C1=C[C@@H](C)N(S(=O)(=O)c2ccc(C)cc2)[C@H]1c1ccccc1	none (no result: GDH-TPI counter, SARS 3CLpro inh, Vc quorum ag)
C=CCOc1cccc(/C=C\c2nc(O)c([N+](=O)[O-])c(=O)[nH]2)c1	none
O=C(N/N=C/c1cc2ccccc2nc1Cl)/C(=C/c1cccs1)NC(=O)c1ccccc1	none
O=C(CCn1c(=O)[nH]c2ccsc2c1=O)NCc1ccc(F)cc1	none
CC(=O)c1sc(Nc2ccccn2)nc1C	GDH-TPI counter 47.0
CCOC(=O)[C@@]12CCCC3=C1N(CCC3)C(=O)[C@H]2CC(=O)NCCC(C)C	none (no result: Mtb FBA inh, GDH-TPI counter, SARS 3CLpro inh, Vc quorum ag)
N#C/C(=C\c1ccc(O)c([N+](=O)[O-])c1)C(=O)NCc1ccccc1	GDH-TPI counter 44
O=C(NCc1ccccc1Cl)c1ccc(CSc2nc3ccncc3[nH]2)cc1	Mtb FBA inh 150
O=C(/C=C/NCc1cccnc1)c1ccc(-c2ccccc2)cc1	GDH-TPI counter 36
O=C(O)Cn1cc(/C=N/NC(=O)c2cc3cc(Br)ccc3o2)c2ccccc21	GDH-TPI counter 48
CC(C)(C)c1csc(NC(=O)Cc2cccs2)n1	none
C/C(=N\Nc1ccc(C(=O)O)cc1)c1ccc(Br)cc1	GDH-TPI counter 55.8
O=C(NC1=NCCS1)c1ccc(-c2ccc(Cl)cc2)o1	Mtb FBA inh 136, GDH-TPI counter 55
CC(C)(C)c1ccc(C(=O)NCC(=O)N/N=C/c2ccccc2OCC(=O)O)cc1	none
CC(=O)NCCn1c(SCC(=O)OCc2ccccc2)nc2ccccc2c1=O	none
COc1cccc(-c2cnc(C(O)c3ccc(Cl)c(F)c3)[nH]2)c1 (stereo not drawn)	none (no result: SARS 3CLpro inh)
Cc1ccnc2ccc(-c3nc4ccccc4o3)cc12	Mtb FBA inh 76
COc1ccc2oc(C(=O)NN3C(C)CCCC3C)c(C)c2c1 (stereo not drawn)	none
COc1ccc(CNC(=O)c2cc3ccccc3oc2=O)cc1	none
O=C(Nc1nc2cc3c(cc2s1)OCO3)c1ccco1	GDH-TPI counter 35
CC(=O)OCCCN1CCC2(CCCCC2)C1=O	none (no result: Mtb FBA inh, GDH-TPI counter, SARS 3CLpro inh, Vc quorum ag)
COc1ccc(Nc2ncc3c(n2)CC(c2ccccc2)CC3=O)cc1 (stereo not drawn)	GDH-TPI counter 30.9
OC(c1ccccc1)(c1ccccc1)c1cnc2ccccn12	none (no result: Mtb FBA inh, GDH-TPI counter, SARS 3CLpro inh, Vc quorum ag)
O=c1nc(N/N=C/C=C/c2ccccc2)cn[nH]1	GDH-TPI counter 78
COc1ccc([N+](=O)[O-])cc1NC(=O)C(C)OC(=O)CSC(C)C(=O)Nc1cc(C)on1 (stereo not drawn)	none (no result: SARS 3CLpro inh)
CCN(CC)C(=O)c1cc2c(=O)n3ccccc3nc2s1	Mtb FBA inh 186
CC1(CC(=O)N/N=C/c2ccc(-c3ccc(Cl)cc3)o2)OCCO1	GDH-TPI counter 55
Clc1ccccc1-c1ncc2ccccn12	none
COc1ccc(C(=O)C2CCCN(C(=O)c3cccnc3SC)C2)c(C)c1 (stereo not drawn)	none
COC(=O)CN1CCN(C(=O)c2ccc(F)cc2)c2ccccc2C1	none
CCN=C1SC(C(=O)Nc2cccc(Br)c2)CC(=O)N1CC (stereo not drawn)	none
CCS(=O)(=O)Nc1ccc(C2=NN(C(=O)c3ccco3)C(c3cccs3)C2)cc1 (stereo not drawn)	GDH-TPI counter 46
CCn1c(NCCO)nc2c(c1=O)C(C)(CC)Cc1ccccc1-2 (stereo not drawn)	Mtb FBA inh 159
COc1ccc(C(=O)Nc2ccc(-c3n[nH]c(=S)o3)cc2)cc1	none
O=S(=O)(c1ccc(NC(=S)N/N=C/c2ccc(O)c(O)c2)cc1)N1CCOCC1	GDH-TPI counter 37
